Most compounds without a hit are left out; they make up all but 3.5% or so of the library.
TEAD-YAP inh – TEAD-YAP interaction inhibition, primary screen, TEAD-YAP interaction inhibitor project, luminescence, HEK-TIYL cells | 640,000 tested, 1.4% active | inhibition, % at 9.12 µM | TEAD-Gal4/YAP UAS-luciferase luminescence; in the data active = inhibition above about 32%;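 note: 0% = median of test compound wells and 100% = reference inhibitor wells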
GPR151 activ – activators of human GPR151, primary screen, cell-based, PathHunter beta-arrestin, luminescence | G-protein coupled receptor 151 (Homo sapiens), Q8TDV0 | PathHunter beta-arrestin GPR151 cells | activation, % at 11.2 µM | 650,000 tested, 1% active | AID 1508602, 2020; in the data active = activation above about 4.9%;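 note: 0% = median of compound wells and 100% = cells with positive control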
Target sequence (Q8TDV0 whole entry, looked up): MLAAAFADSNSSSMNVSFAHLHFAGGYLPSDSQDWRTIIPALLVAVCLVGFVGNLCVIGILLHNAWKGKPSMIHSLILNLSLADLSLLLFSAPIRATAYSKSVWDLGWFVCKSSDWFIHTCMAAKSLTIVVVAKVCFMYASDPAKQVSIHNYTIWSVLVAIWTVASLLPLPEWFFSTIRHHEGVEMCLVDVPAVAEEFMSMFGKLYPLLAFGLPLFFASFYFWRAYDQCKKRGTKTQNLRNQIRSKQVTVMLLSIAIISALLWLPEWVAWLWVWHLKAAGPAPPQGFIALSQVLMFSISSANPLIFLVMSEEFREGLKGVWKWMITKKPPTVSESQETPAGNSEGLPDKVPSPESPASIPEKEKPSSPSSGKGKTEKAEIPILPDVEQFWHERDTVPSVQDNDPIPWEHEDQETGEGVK
MITF inh – MITF inhibitors, primary screen, biochemical, AlphaScreen, human; Microphthalmia-associated transcription factor (Homo sapiens), O75030; AlphaScreen MITF homodimerization, bead proximity signal; inhibition, % at 2.6 µM; 650,000 tested, 0.91% active; in the data active = inhibition above about 50%;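 note: 0% = vehicle wells with protein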
FBW7 activator – FBW7 E3 ligase activators, primary screen, biochemical, AlphaScreen, human. AlphaScreen FBW7–phospho-cyclin E peptide binding, activator screen. normalized activity (activation), % at 26.1 µM. 650,000 tested, 0.13% active; in the data active = normalized activity above about 1.9%;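 note: purified mutant Fbw7 with reduced substrate affinity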
MITF inh conf – MITF inhibitors, retest of hits, confirmation, biochemical, AlphaScreen, triplicate; shares compounds with MITF inh; AlphaScreen MITF homodimerization, biotin/His-MITF beads; inhibition, % at 2.6 µM; 4,700 tested, 16% active;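 active = inhibition above a cutoff derived from the DMSO control wells, cut at about 28% in these data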;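 note: 0% = MITF dimer wells with DMSO only; inhibitors lower the bead chemiluminescence by keeping MITF from dimerizing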
AS interf DR – AlphaScreen optical interference compounds, dose response, counter-screen, biochemical, HTS; AlphaScreen optical interference counterscreen, cell-free; 480 tested, 6% active; IC50, µM; AID 1259373, 2018; shares compounds with MITF inh; call rule not given here
AlphaScreen intf2 – AlphaScreen optical interference compounds, counter-screen for MITF inhibitor project, biochemical, triplicate. shares compounds with MITF inh. LysRS AlphaScreen counterscreen, signal interference. inhibition, % at 2.6 µM. 4,700 tested, 7.6% active. AID 1259376, 2018;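 active = inhibition above a cutoff derived from the DMSO control wells, cut at about 30% in these data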
Numbers without * were called inactive.

`CN(C)c1cccc(Nc2cc(C(=O)NCCc3ccc(O)cc3)c3ccccc3n2)c1` gave TEAD-YAP inh 0, GPR151 activ 1, MITF inh 70*, FBW7 activator 0, MITF inh conf -3 and AlphaScreen intf2 3.
`Cc1ccccc1CN1CCN(C2C3CC4CC(C3)CC2C4)CC1` (stereo not given) gave TEAD-YAP inh -1, GPR151 activ 5, MITF inh 74*, FBW7 activator 0, MITF inh conf -1 and AlphaScreen intf2 -2.
For CC(C(=O)N1CCCCC1)N(C)CC(=O)Nc1ccc(F)c(F)c1F (stereo not given) the results were TEAD-YAP inh 6, GPR151 activ 0, MITF inh 69*, FBW7 activator 0, MITF inh conf 9 and AlphaScreen intf2 14.
`O=S(=O)(c1ccc(F)cc1)N1CCN(Cc2cccc(Br)c2)CC1` gave TEAD-YAP inh 7, GPR151 activ 0, MITF inh 60*, FBW7 activator 0, MITF inh conf 6 and AlphaScreen intf2 6.
Cc1cccc(OCC(=O)NCCc2ccc(N3CCCC3)cc2)c1 was read as TEAD-YAP inh 2, GPR151 activ 0, MITF inh 53*, FBW7 activator -1, MITF inh conf -2 and AlphaScreen intf2 -1.
COc1ccccc1OCC#CCNC1CCCC1 was read as TEAD-YAP inh -1, GPR151 activ -2, MITF inh 55*, FBW7 activator 0, MITF inh conf 3 and AlphaScreen intf2 9.
For C=CCc1ccccc1OCCCCN1CCN(C)CC1 the results were TEAD-YAP inh -4, GPR151 activ 0, MITF inh 57*, FBW7 activator 0, MITF inh conf -7 and AlphaScreen intf2 -4.
For COc1ccc(OCC(O)CN2CCN(CCc3ccccn3)CC2)c(C(C)(C)C)c1 (stereo not given) the results were TEAD-YAP inh -2, GPR151 activ 1, MITF inh 81*, FBW7 activator 0, MITF inh conf -13 and AlphaScreen intf2 -4.
For O/N=C1\CCCC\C1=C\c1ccco1 the results were TEAD-YAP inh -13, GPR151 activ 2, MITF inh 4 and FBW7 activator 0.
For O=C1CSC(=S)N1/N=C/c1ccccc1OS(=O)(=O)c1ccccc1 the results were TEAD-YAP inh 5, GPR151 activ -1, MITF inh 12 and FBW7 activator 0.
`O=C(O)c1cc(S(=O)(=O)Nc2ccncc2)ccc1O` gave TEAD-YAP inh 4, GPR151 activ 1, MITF inh 66*, FBW7 activator 0, MITF inh conf 43*, AS interf DR >7.1 and AlphaScreen intf2 9.
For COc1ccc(COCC(O)CN2CCN(CCc3ccccn3)CC2)cc1 (stereo not given) the results were TEAD-YAP inh -13, GPR151 activ -1, MITF inh 78*, FBW7 activator 0, MITF inh conf -10 and AlphaScreen intf2 -6.
Screening CC(=O)Nc1cccc(-c2cnn3c(N4CCCCC4CCO)ccnc23)c1 (stereo not given) returned TEAD-YAP inh -3, GPR151 activ 0, MITF inh -10 and FBW7 activator 0.
Screening COc1ccccc1NC(=O)N(Cc1nc2ccccc2c(=O)[nH]1)Cc1cccs1 returned TEAD-YAP inh 3, GPR151 activ 0, MITF inh 19 and FBW7 activator 0.
`COc1ccc(C2=NC(c3ccc(Cl)cc3Cl)NC(c3cc(Cl)ccc3O)C2)cc1` (stereo not given) gave TEAD-YAP inh -13, GPR151 activ 0, MITF inh 11 and FBW7 activator 0.
`O=C(O)CNC(=O)c1cc(Br)ccc1O` gave TEAD-YAP inh 3, GPR151 activ 0, MITF inh 5 and FBW7 activator 0.
Clc1cnc(N2CCN(c3ccccc3)CC2)c(Cl)c1 was read as TEAD-YAP inh -5, GPR151 activ 1, MITF inh 13 and FBW7 activator 0.
For O=C(CNCc1ccc(Cl)cc1)Nc1ccccc1N1CCOCC1 the results were TEAD-YAP inh -1, GPR151 activ 0, MITF inh 61*, FBW7 activator 0, MITF inh conf 5 and AlphaScreen intf2 11.
`CC1=C(C(=O)Nc2ccc(C)cc2C)C(c2cccc(Cl)c2)NC(=S)N1` (stereo not given) gave TEAD-YAP inh -2, GPR151 activ 1, MITF inh 73*, FBW7 activator 0, MITF inh conf 4 and AlphaScreen intf2 21.
`COc1ccc(C(CC(=O)Nc2ccc(F)cc2)N2Cc3ccccc3C2=O)cc1` (stereo not given) gave TEAD-YAP inh 4, GPR151 activ 0, MITF inh 11 and FBW7 activator 0.
`Oc1cccc(Nc2ccc(-c3ccccc3F)nn2)c1` gave TEAD-YAP inh -52, GPR151 activ 2, MITF inh -1 and FBW7 activator 0.
`COc1ccc(C2Nc3ccccc3NC3=C2C(=O)CC(c2ccccc2)C3)cc1OC` (stereo not given) gave TEAD-YAP inh 3, GPR151 activ 1, MITF inh 57*, FBW7 activator 0, MITF inh conf 13 and AlphaScreen intf2 14.
`CCOC(=O)N1CCN(c2c(NCCN3CCCCCC3)c(=O)c2=O)CC1` gave TEAD-YAP inh -9, GPR151 activ 2, MITF inh -2 and FBW7 activator 0.
Screening O=C(CSc1nnc(-c2ccccc2)o1)Nc1ccc2ccccc2c1 returned TEAD-YAP inh 7, GPR151 activ 0, MITF inh -2 and FBW7 activator 0.
Screening c1ccc(-c2cc(N3CCC4(CC3)OCCO4)nc(-c3ccccn3)n2)nc1 returned TEAD-YAP inh 68*, GPR151 activ 1, MITF inh 114*, FBW7 activator -1, MITF inh conf 116* and AlphaScreen intf2 100*.
O=C1c2ccccc2C(=O)N1c1ccc(N2C(=O)c3ccccc3C2=O)c(Cl)c1 was read as TEAD-YAP inh 1, GPR151 activ -1, MITF inh 2 and FBW7 activator 0.
N#C/C(=C/c1ccco1)c1cccc(F)c1 was read as TEAD-YAP inh 2, GPR151 activ 1, MITF inh 68*, FBW7 activator 1, MITF inh conf 30*, AS interf DR >6.5 and AlphaScreen intf2 17.

From PubChem BioAssay
